Laboratory results as given in PubChem BioAssay AID1347043 (National Center for Advancing Translational Sciences (NCATS), 2019).
In all, about 76,000 compounds went through this assay and about 1,900 (2.5%) were called active. Another 5% or so got no clear call; they are omitted. Calls come from the whole dose curve; as a rule, active = well fitted inhibition curve with a large enough effect; inconclusive = small, poorly fitted or top-dose-only effect; inactive = flat fitted curve, though single readings scatter. The list comes from a sample in which actives are over-represented; it also holds similar structures and randomly drawn compounds. Where a call stands in place of a potency, no number is given.
Note: nearly all actives have a fitted effect of over 65% in size.
Potency is the fitted concentration of half-maximal effect.

Each compound was assayed against Luciferin 4-monooxygenase (Photinus pyralis) (UniProt P08659) (assay: Firefly luciferase inhibition profiling of diverse chemical library using quantitative high-throughput screening). Settings: purified P. pyralis luciferase, luminescence, biochemical; series mostly up to 115 µM.
Luciferin 4-monooxygenase (Photinus pyralis), sequence (P08659 whole entry, looked up): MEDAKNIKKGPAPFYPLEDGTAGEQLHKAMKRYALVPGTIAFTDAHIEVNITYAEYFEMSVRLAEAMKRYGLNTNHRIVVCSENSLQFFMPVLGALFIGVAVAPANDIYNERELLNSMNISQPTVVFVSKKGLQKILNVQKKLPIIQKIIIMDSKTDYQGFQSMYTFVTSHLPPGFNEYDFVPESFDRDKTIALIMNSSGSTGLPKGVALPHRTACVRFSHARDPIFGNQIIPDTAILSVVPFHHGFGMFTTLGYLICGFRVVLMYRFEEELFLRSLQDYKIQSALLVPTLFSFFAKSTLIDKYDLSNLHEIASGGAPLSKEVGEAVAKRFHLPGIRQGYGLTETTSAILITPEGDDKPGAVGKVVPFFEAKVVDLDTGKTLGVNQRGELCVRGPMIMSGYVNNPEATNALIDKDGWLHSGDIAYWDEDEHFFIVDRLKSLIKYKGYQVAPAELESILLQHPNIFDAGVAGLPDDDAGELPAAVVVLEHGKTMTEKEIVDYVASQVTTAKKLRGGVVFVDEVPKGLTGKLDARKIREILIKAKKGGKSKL
Procedure, shortened: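 Purified 10nM P. pyralis luciferase with 10uM D-luciferin and 10uM ATP in 50mM Tris acetate pH 7.5, 10mM Mg acetate, 0.01% Tween-20, 0.05% BSA. qHTS titration; luminescence read by CCD imager.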
For `COc1ccc(F)cc1CN1CCCC(CO)(CC2CC2)C1` (stereo not drawn), the Potency was “inactive”.
In the case of `Cc1ccc(C(=O)NC2CCN(c3cc(-c4cccs4)[nH]n3)C2)cc1` (stereo not drawn), the Potency is reported as “inactive”.
In the case of `CCCNC(=O)C(NC(=O)c1cccc(OC)c1)C1CCN(C(=O)c2ccccc2F)CC1` (stereo not drawn), the Potency is reported as “inactive”.
For `COc1ccc(C2Cn3nnc(C(=O)N4CCC(C(=O)NCC5CCCCC5)CC4)c3CO2)cc1` (stereo not drawn), the Potency was “inactive”.
For `CCc1noc(-c2cccn3c(CNC(=O)c4ccncc4)nnc23)n1`, the Potency was “inactive”.
`O=C(C[C@@H]1CCNC[C@@H]1Cc1cc(CSc2ccccc2)on1)NCc1ccc2c(c1)OCO2` was tested, and the Potency was “inactive”.
`COc1ccc(CN2C(=O)CO[C@H](c3ccc(NC(=O)c4ccccc4OC)cc3)[C@H]2CO)cc1` was tested, and the Potency was “inactive”.
In the case of `O=C(c1ccc2c(c1)[nH]c(=O)n2C1CCC(O)CC1)N1CCc2ccccc2C1` (stereo not drawn), the Potency is reported as “inactive”.
With `O=[N+]([O-])c1cccc(-c2noc([C@@H]3C[C@@H](O)CN3Cc3cccc(OC(F)(F)F)c3)n2)c1` the Potency was “inactive”.
With `O=C(NC1CCN(c2cc(-c3ccc(F)cc3)[nH]n2)C1)c1ccc2c(c1)OCO2` (stereo not drawn) the Potency was “inactive”.
In the case of `Cc1noc(-c2cccn3c(CNC(=O)c4ccco4)nnc23)n1`, the Potency is reported as “inactive”.
In the case of `Cc1ccc(-c2nc(C(=O)N(C)Cc3ccccc3)no2)cc1`, the Potency is reported as 10 µM (active).
With `Fc1ccc(Cc2nc3nccc(-c4ccco4)n3n2)cc1` the Potency was “inactive”.
`COc1ccc(NC(=O)c2ccc(CN3C(=O)NC4(CCOCC4)C3=O)cc2)c(OC)c1` was tested, and the Potency was “inactive”.
In the case of `O=C([C@@H]1C[C@H](Oc2ccccc2)CN1C(=O)CN1CCCCCC1)N1CCCC1`, the Potency is reported as “inactive”.
For `Cc1ccc(C(=O)N2CCC(CCC(=O)N3CCc4ccccc4C3)CC2)cc1`, the Potency was 22.4 µM (active).
In the case of `CC(=O)N(C1CC1)C1CCOC2(CCN(C(=O)CCc3ccccc3)CC2)C1` (stereo not drawn), the Potency is reported as “inactive”.
With `COc1ccc(C(=O)NCCC2CCN(C(=O)Nc3ccc(F)cc3F)CC2)cc1OC` the Potency was “inactive”.
For `CN1CCCN(c2ccc(C(=O)N3CCC(N4CCOCC4)CC3)cn2)CC1`, the Potency was “inactive”.
With `O=C(c1ccoc1)N1CCN(C(=O)c2nnn3c2COC(c2ccc(Cl)cc2)C3)CC1` (stereo not drawn) the Potency was “inactive”.
With `CN1C(=O)CC(C(=O)O)C12CCN(CCc1ccccn1)CC2` (stereo not drawn) the Potency was “inactive”.
`COc1ccc(-c2noc(-c3cccn3CC(=O)Nc3ccccc3)n2)cc1F` was tested, and the Potency was “inactive”.
`CN(C)C(=O)CC(O)c1cc2n(n1)CCN(C(=O)Cc1ccsc1)C2` (stereo not drawn) was tested, and the Potency was “inactive”.
With `Cc1nn(-c2ccc(C(C)(C)C)cc2)c(C)c1[C@@H]1C=C[C@@H](NC(=O)c2ccco2)C1` the Potency was 14.1 µM (active).
With `Cn1cnc(S(=O)(=O)N2CCC(N(C(=O)C3CC3)C3CCOCC3)CC2)c1` the Potency was “inactive”.
For `CCC(CC)N1CCN(C(=O)c2ccc3c(c2)N(S(C)(=O)=O)CC3)CC1`, the Potency was 35.5 µM (active).
`COCc1nc(C2CC(NC(=O)c3cc(-c4ccsc4)n[nH]3)C2)cc(=O)[nH]1` (stereo not drawn) was tested, and the Potency was 28.2 µM (active).
With `Cc1ccc(C(=O)N2CCC(c3nn(-c4ccccc4)c(=O)[nH]3)CC2)cc1` the Potency was “inactive”.
